Common to all, as to test: DAPPL (digital affinity profiling via proximity ligation, sequencing); 10 mM Tris-HCl pH 7.5, 50 mM NaCl, 1 mM DTT, 4% glycerol, room temperature, 30 min; GST-TFs on glutathione beads, 16-mer random dsDNA library, 0.1% formaldehyde crosslink after washing; high values mean tight binding
Holding throughout (conditions): protein: recombinant; tags: N-terminal GST; dsDNA, one strand shown

In one test the target is T1, FLI1 (Homo sapiens, UniProt Q01543 1-452).
T1 sequence: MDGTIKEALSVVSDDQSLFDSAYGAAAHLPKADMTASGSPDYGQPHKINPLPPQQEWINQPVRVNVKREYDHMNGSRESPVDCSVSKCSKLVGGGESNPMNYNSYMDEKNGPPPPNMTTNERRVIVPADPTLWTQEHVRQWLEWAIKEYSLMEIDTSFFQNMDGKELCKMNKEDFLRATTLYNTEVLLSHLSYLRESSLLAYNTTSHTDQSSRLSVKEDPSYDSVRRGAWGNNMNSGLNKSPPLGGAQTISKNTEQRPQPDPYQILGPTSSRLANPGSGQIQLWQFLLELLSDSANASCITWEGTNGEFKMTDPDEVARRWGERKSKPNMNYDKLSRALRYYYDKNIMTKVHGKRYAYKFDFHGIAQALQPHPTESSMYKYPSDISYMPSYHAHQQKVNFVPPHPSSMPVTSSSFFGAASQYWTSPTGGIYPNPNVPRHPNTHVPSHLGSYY
The procedure, abridged:
(§1)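 Each value of binding signal is a hexamer's read frequency for a factor divided by the same hexamer's frequency in the tag-only sample. Barcoded, bead-captured GST fusions of human transcription factors made in yeast were pooled with that sample and incubated with 200 nmole of a random double-stranded 16-mer DNA library in Tris/NaCl/DTT/glycerol buffer at room temperature for 30 min. Washing, 0.1% formaldehyde crosslinking, proximity ligation, PCR and Illumina NextSeq500 sequencing followed.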

The target in the next test is T2, ELK1 (Homo sapiens, UniProt P19419 1-428).
T2 sequence: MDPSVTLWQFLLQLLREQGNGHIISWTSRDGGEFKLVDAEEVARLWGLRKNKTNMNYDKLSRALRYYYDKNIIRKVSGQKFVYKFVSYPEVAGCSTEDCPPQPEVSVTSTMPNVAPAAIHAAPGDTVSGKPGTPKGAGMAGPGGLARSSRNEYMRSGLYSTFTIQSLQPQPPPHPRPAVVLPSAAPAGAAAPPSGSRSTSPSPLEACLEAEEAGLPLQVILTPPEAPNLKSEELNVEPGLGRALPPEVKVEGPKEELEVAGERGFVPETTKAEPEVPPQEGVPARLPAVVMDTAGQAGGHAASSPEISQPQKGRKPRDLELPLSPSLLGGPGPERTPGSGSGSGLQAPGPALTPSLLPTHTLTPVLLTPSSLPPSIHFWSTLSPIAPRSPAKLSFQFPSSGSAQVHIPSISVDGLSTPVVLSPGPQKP
The method in brief: as §1

The next test concerns the target T3, GABPA (Homo sapiens, UniProt Q06546 1-454).
T3 sequence: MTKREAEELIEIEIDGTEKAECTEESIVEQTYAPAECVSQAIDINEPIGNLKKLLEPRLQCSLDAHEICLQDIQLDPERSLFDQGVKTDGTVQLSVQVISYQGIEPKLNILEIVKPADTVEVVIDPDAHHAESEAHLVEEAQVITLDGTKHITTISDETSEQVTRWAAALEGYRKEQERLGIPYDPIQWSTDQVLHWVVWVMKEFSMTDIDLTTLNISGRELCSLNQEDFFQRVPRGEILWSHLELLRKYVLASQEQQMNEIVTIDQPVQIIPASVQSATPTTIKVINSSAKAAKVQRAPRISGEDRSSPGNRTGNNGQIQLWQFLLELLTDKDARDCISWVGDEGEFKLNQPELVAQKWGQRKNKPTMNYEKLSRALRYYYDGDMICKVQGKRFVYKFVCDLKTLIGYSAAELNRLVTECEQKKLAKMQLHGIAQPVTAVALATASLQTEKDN
The procedure, abridged:
as §1

Another test has as its target T4, ERG (Homo sapiens, UniProt P11308 1-479).
T4 sequence: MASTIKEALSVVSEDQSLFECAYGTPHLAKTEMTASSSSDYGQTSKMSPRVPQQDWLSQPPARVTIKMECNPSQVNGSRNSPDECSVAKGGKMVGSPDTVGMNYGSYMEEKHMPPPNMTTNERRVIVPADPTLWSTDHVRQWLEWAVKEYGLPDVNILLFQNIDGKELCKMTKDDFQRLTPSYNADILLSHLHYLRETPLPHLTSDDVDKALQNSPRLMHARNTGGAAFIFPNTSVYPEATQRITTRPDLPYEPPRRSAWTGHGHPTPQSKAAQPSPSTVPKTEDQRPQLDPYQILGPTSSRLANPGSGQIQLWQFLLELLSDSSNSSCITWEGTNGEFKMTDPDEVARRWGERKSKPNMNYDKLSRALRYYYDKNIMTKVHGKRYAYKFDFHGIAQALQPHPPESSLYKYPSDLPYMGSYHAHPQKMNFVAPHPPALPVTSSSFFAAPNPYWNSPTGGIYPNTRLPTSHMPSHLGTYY
The procedure, abridged: as §1

The target in a further test is ELF1 (Homo sapiens, UniProt P32519 1-619). The method in brief:
as §1

A further test deals with T5, EHF (Homo sapiens, UniProt Q9NZC4 1-300).
T5 sequence: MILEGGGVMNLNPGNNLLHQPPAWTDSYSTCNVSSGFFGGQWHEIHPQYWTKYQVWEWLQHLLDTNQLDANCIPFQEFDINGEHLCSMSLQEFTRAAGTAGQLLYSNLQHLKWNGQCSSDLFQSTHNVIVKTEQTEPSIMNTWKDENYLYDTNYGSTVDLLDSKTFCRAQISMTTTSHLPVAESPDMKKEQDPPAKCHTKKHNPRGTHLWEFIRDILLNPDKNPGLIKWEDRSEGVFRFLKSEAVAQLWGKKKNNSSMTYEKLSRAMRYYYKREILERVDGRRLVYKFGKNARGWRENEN
The procedure, abridged: as §1

For a further test, the target named is SPI1 (Homo sapiens, UniProt P17947 1-270). The procedure, abridged: as §1
Another test deals with SPIB (Homo sapiens, UniProt Q01892 1-262). The procedure, abridged:
as §1

The next test has as its target T6, ELK3 (Homo sapiens, UniProt P41970 1-407).
T6 sequence: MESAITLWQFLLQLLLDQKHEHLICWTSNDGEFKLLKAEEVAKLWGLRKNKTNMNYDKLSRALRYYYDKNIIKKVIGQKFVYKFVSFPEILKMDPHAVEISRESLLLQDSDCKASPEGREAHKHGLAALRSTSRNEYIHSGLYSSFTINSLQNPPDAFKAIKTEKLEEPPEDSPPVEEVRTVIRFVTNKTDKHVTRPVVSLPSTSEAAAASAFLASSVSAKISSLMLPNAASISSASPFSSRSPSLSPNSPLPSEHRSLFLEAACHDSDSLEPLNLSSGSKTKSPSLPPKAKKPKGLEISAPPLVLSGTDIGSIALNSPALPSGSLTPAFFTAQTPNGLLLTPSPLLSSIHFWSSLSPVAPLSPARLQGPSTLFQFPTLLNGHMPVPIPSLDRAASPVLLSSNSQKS
The procedure, abridged:
as §1

ELF1, sequence (P32519 whole entry): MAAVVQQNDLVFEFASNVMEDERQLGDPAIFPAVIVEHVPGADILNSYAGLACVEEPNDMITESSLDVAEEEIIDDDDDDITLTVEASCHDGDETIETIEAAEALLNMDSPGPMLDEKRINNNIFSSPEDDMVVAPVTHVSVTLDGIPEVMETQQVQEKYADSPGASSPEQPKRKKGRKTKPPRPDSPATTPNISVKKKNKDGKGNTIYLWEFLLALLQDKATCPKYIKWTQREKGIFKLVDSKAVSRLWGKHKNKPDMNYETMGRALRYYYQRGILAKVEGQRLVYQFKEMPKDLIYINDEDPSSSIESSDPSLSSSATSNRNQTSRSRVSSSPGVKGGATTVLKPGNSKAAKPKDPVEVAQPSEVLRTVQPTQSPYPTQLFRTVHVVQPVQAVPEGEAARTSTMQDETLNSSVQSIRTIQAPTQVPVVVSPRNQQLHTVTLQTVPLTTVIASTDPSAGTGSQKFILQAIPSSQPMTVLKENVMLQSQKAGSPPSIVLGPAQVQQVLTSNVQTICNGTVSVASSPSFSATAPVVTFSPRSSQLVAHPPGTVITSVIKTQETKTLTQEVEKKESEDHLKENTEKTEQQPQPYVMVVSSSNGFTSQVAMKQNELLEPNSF
SPIB, sequence (Q01892 whole entry): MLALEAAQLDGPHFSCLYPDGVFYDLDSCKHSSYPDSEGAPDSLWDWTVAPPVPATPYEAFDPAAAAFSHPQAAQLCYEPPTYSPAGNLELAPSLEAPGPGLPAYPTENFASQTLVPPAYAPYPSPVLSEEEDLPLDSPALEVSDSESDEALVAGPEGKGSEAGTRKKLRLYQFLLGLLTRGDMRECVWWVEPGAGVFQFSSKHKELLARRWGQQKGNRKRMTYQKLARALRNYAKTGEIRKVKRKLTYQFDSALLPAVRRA

Turning to ATGCTA, the binding signal is 1.21 fold enrichment (6-mer frequency, TF over GST control) in the test with FLI1; 1.2 fold enrichment (6-mer frequency, TF over GST control) in the test with ELK1; 1.25 fold enrichment (6-mer frequency, TF over GST control) with GABPA; 1.27 fold enrichment (6-mer frequency, TF over GST control) with ERG; 1.23 fold enrichment (6-mer frequency, TF over GST control) in the test with ELF1; 1.28 fold enrichment (6-mer frequency, TF over GST control) in the test with EHF. Moreover, the binding signal with SPI1 was 1.22 fold enrichment (6-mer frequency, TF over GST control); with SPIB it was 1.21 fold enrichment (6-mer frequency, TF over GST control); with ELK3, 1.37 fold enrichment (6-mer frequency, TF over GST control).

As to ATTCAT, the binding signal in the test with FLI1 was 1.28 fold enrichment (6-mer frequency, TF over GST control); with ELK1, 1.12 fold enrichment (6-mer frequency, TF over GST control); with GABPA, 1.14 fold enrichment (6-mer frequency, TF over GST control); with ERG, 1.16 fold enrichment (6-mer frequency, TF over GST control); with ELF1 it was 1.16 fold enrichment (6-mer frequency, TF over GST control); in the test with EHF, 1.12 fold enrichment (6-mer frequency, TF over GST control). For the same sequence, the binding signal with SPI1 was 1.15 fold enrichment (6-mer frequency, TF over GST control); in the test with SPIB, 1.21 fold enrichment (6-mer frequency, TF over GST control); with ELK3, 1.19 fold enrichment (6-mer frequency, TF over GST control).

With CTCAAT, the binding signal was 1.28 fold enrichment (6-mer frequency, TF over GST control) with FLI1; 1.2 fold enrichment (6-mer frequency, TF over GST control) with ELK1; 1.28 fold enrichment (6-mer frequency, TF over GST control) with GABPA; 1.27 fold enrichment (6-mer frequency, TF over GST control) with ERG; 1.23 fold enrichment (6-mer frequency, TF over GST control) with ELF1; 1.25 fold enrichment (6-mer frequency, TF over GST control) with EHF. The binding signal with SPI1 is 1.33 fold enrichment (6-mer frequency, TF over GST control); with SPIB, 1.36 fold enrichment (6-mer frequency, TF over GST control); in the test with ELK3, 1.34 fold enrichment (6-mer frequency, TF over GST control).

On to CAAGAT, for which the binding signal with FLI1 is 1.04 fold enrichment (6-mer frequency, TF over GST control); in the test with ELK1, 1.04 fold enrichment (6-mer frequency, TF over GST control); with GABPA it was 1.17 fold enrichment (6-mer frequency, TF over GST control); with ERG, 1.05 fold enrichment (6-mer frequency, TF over GST control); with ELF1, 1.06 fold enrichment (6-mer frequency, TF over GST control); in the test with EHF it was 1.04 fold enrichment (6-mer frequency, TF over GST control). In addition, the binding signal was 1.01 fold enrichment (6-mer frequency, TF over GST control) in the test with SPI1; 1.01 fold enrichment (6-mer frequency, TF over GST control) with SPIB; 1.14 fold enrichment (6-mer frequency, TF over GST control) with ELK3.

Consider CTGTCT, for which the binding signal with FLI1 was 1.35 fold enrichment (6-mer frequency, TF over GST control); with ELK1, 1.3 fold enrichment (6-mer frequency, TF over GST control); with GABPA it was 1.31 fold enrichment (6-mer frequency, TF over GST control); with ERG, 1.46 fold enrichment (6-mer frequency, TF over GST control); with ELF1, 1.35 fold enrichment (6-mer frequency, TF over GST control); with EHF it was 1.35 fold enrichment (6-mer frequency, TF over GST control). Also, the binding signal with SPI1 is 1.33 fold enrichment (6-mer frequency, TF over GST control); in the test with SPIB it was 1.3 fold enrichment (6-mer frequency, TF over GST control); in the test with ELK3, 1.62 fold enrichment (6-mer frequency, TF over GST control).

As to CTCGCA, the binding signal in the test with FLI1 is 1.34 fold enrichment (6-mer frequency, TF over GST control); with ELK1, 1.25 fold enrichment (6-mer frequency, TF over GST control); with GABPA, 1.29 fold enrichment (6-mer frequency, TF over GST control); in the test with ERG it was 1.29 fold enrichment (6-mer frequency, TF over GST control); in the test with ELF1 it was 1.27 fold enrichment (6-mer frequency, TF over GST control); in the test with EHF, 1.3 fold enrichment (6-mer frequency, TF over GST control). The binding signal was 1.27 fold enrichment (6-mer frequency, TF over GST control) with SPI1; 1.22 fold enrichment (6-mer frequency, TF over GST control) in the test with SPIB; 1.17 fold enrichment (6-mer frequency, TF over GST control) with ELK3.

Consider AAACCC, for which the binding signal was 1.26 fold enrichment (6-mer frequency, TF over GST control) in the test with FLI1; 1.32 fold enrichment (6-mer frequency, TF over GST control) in the test with ELK1; 1.22 fold enrichment (6-mer frequency, TF over GST control) with GABPA; 1.25 fold enrichment (6-mer frequency, TF over GST control) in the test with ERG; 1.32 fold enrichment (6-mer frequency, TF over GST control) with ELF1; 1.27 fold enrichment (6-mer frequency, TF over GST control) in the test with EHF. Moreover, the binding signal in the test with SPI1 was 1.22 fold enrichment (6-mer frequency, TF over GST control); in the test with SPIB it was 1.34 fold enrichment (6-mer frequency, TF over GST control); with ELK3, 1.36 fold enrichment (6-mer frequency, TF over GST control).

CTGCTC: the binding signal with FLI1 was 1.32 fold enrichment (6-mer frequency, TF over GST control); with ELK1, 1.37 fold enrichment (6-mer frequency, TF over GST control); with GABPA, 1.18 fold enrichment (6-mer frequency, TF over GST control); in the test with ERG it was 1.28 fold enrichment (6-mer frequency, TF over GST control); with ELF1, 1.34 fold enrichment (6-mer frequency, TF over GST control); with EHF, 1.27 fold enrichment (6-mer frequency, TF over GST control). Moreover, the binding signal with SPI1 is 1.29 fold enrichment (6-mer frequency, TF over GST control); with SPIB, 1.39 fold enrichment (6-mer frequency, TF over GST control); with ELK3, 1.3 fold enrichment (6-mer frequency, TF over GST control).

The values are drawn from PMC7862700, “An all-to-all approach to the identification of sequence-specific readers for epigenetic DNA modifications on cytosine”.
